Screening data from PubChem.
Only a selection was taken, and hits are over-represented in it overall.
Pf Dd2 inh: blocks in vitro growth of P. falciparum Dd2; P. falciparum Dd2 growth, SYBR Green, 72 h; Potency, µM (series often up to 28.9 µM), actives largely listed as inhibitors; actives 4.3% (n = 120,000); AID 1347417; active = well fitted inhibition curve with a large enough effect; also: nearly all actives have a fitted effect of over 65% in size
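Infected erythrocytes (Dd2, 0.3% parasitemia, 2.5% hematocrit final) are added to compound in RPMI-1640/Albumax II medium, grown 72 h at 37C in low oxygen, then lysed with saponin/Triton-X containing SYBR Green and read by fluorescence.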
Large screens that a line does not name were inactive.

CC(=O)N1CCc2c(sc3c2c(=O)n(-c2ccc(F)cc2)c(=O)n3Cc2cc(C)ccc2C)C1	none
COCc1nc2nc(-c3ccccc3)c(-c3ccccc3O)cc2n1C	Pf Dd2 inh 4.5µM
Cc1cccc(N2C(=O)C(CC(=O)Nc3cccc(F)c3)N(CCc3ccncc3)C2=O)c1 (configuration not stated)	none
Cn1cc(S(=O)(=O)c2ccccc2)c(=O)c2cc(F)c(N3CCN(c4ccccc4)CC3)cc21	Pf Dd2 inh 7.1µM
O=c1c2c(n(Cc3cccnc3)n1-c1ccccc1)CN(Cc1ccc(O)cc1)CC2	none
CC[C@H]1CN(S(=O)(=O)c2c(C)noc2C)CC[C@H]1CC(=O)Nc1ccccc1	none
CCOC(=O)c1cnc2cc(Cl)c(OC)cc2c1Nc1ccc(Br)cc1C	none
Cc1ccc(C(=O)N2CCCN(c3nc4ncccc4o3)CC2)cc1	none
CN(C)C(=O)c1ccnc2[nH]ccc12	none
COc1ccc(-c2cc(N3CCC(NC(=O)c4ccc(Cl)cc4)C3)n[nH]2)cc1 (configuration not stated)	none
CCCc1noc(-c2cn(C3CCN(C(=O)c4sccc4C)CC3)nn2)n1	none
Cc1ccc(N(CC(=O)Nc2ccc(C)c(F)c2)S(=O)(=O)c2c(C)n[nH]c2C)cc1	Pf Dd2 inh 8.9µM
COc1ccccc1OCC(=O)NCC1CCCN(Cc2ccc(C)c(C)c2)C1 (configuration not stated)	none
CCOC(=O)C1CCCN(C(=O)c2ccc3c(c2)N(Cc2ccc(Cl)cc2)C(=O)c2ccccc2S3=O)C1 (configuration not stated)	Pf Dd2 inh 11.2µM
O=C(Nc1ccccc1)c1ccc(Cn2ccn3nc4c(c3c2=O)CCCC4)cc1	none
Cc1ccccc1N1Cc2c(NCC3CCCCCC3)ncnc2N(C)CC1=O	none
O=C1NC2(CCN(C(=O)c3ccccc3)CC2)Oc2ccccc21	none
COc1ccccc1-c1cccc(COc2ccc3c(cnn3CC[S+](C)(=O)[O-])c2)c1	none
CCc1ccc(-n2c(=O)c3c4c(sc3n(CC(=O)c3ccc(Cl)cc3)c2=O)CCC4)cc1	none
COc1ccc(Nc2cc(C(=O)NC3CCC(C)CC3)c3ccccc3n2)cc1OC (configuration not stated)	none
CC(C)CN1C(=O)c2cccn2CC1C(=O)NCC1CC1 (configuration not stated)	none
Cc1ccccc1NC1CCn2c(nc(C)c2C(=O)Nc2ccccc2)C1 (configuration not stated)	none
CCOC(=O)c1c(C)oc2nc(C)nc(N3CCN(c4ccc(C)cc4C)CC3)c12	none
COc1ccc(OCc2nc3ccccc3n2Cc2ccc(C(C)(C)C)cc2)cc1	Pf Dd2 inh 11.2µM
CCOC(=O)C1CCCN(C(=O)Cn2ncc3c(C)n(Cc4ccc(Cl)cc4)c(C)c3c2=O)C1 (configuration not stated)	none
O=C(CCn1cccn1)NC1CCCc2nc(-c3ccccc3)ncc21 (configuration not stated)	none
COC1CCN(C(=O)c2cnc3c(c2)N(C(=O)CCc2ccccc2)CCC3)CC1	none
CCC(Sc1nc2ccccc2c2nc(CCc3c(C)n[nH]c3C)nn12)C(=O)Nc1ccc(F)cc1 (configuration not stated)	Pf Dd2 inh 7.94µM
CC(C)(C)C(=O)N1CCN(c2nc3ncccc3o2)CC1	none
CNC(=O)N1CCC(C2CCN(C(=O)c3ccc4ncccc4c3)C2)CC1 (configuration not stated)	none
COc1ccc(CC(=O)N2CCC(n3cnnc3C3CC3)CC2)cc1Cl	none
Cc1ccc(C)c(Nc2cc(C(=O)NCCCN(C)C3CCCCC3)c3ccccc3n2)c1	none
Cc1nnnn1CC(=O)N1CCCC(c2ccccc2)(c2ccccc2)C1	none
COc1ccc(CCC(=O)N2CCCCCCNC(=O)CC2)cc1	none
Cc1cccc(N2CCN(C(=O)c3noc(-c4ccc[nH]c4=O)n3)CC2)c1	none
CCCC(=O)N1Cc2ccccc2CC2(CCN(CC)C2)C1 (configuration not stated)	none
CC(C)OCCCNC(=O)c1ccc2c(c1)N(Cc1c(F)cccc1Cl)C(=O)c1ccccc1S2	none
COc1cccc(CC(=O)N2[C@@H]3CC[C@H]2CC(NC(=O)c2ccc(F)cc2)C3)c1 (some centres not stated)	none
COc1ccc(NC(=O)[C@@H]2C[C@@H](c3ccc(F)cc3)N(Cc3ccccc3)C2)cc1OC	Pf Dd2 inh 10µM
O=C(Nc1cccc(F)c1)[C@@H]1C[C@@H](c2ccc(F)cc2)N([S+](=O)([O-])c2cccnc2)C1	none
CC(=O)Nc1ccc(CC(=O)N2CCCC(Cc3nncn3CC3CC3)C2)cc1 (configuration not stated)	none
CN(C)c1ccc(NC(=O)CCn2ccn3nc4c(c3c2=O)CCCC4)cc1	Pf Dd2 inh 4µM
O=CN1CCC(Cn2cnc3cccnc32)CC1	none
CC1CCC(NC(=O)C2CCN(C(=O)c3ncn4c3COC(c3ccccc3)C4)CC2)CC1 (configuration not stated)	none
O=C(c1ccccn1)N1CC2CC(C1)[C@H]1CCCC(=O)N1C2 (some centres not stated)	none
COC(=O)c1cccc(NC(=S)N[C@H]2CO[C@H]3[C@@H]2OC[C@@H]3n2cc(CC3CCCCC3)nn2)c1	none
CN1CCC(N2CC[C@H](c3nnc(-c4ccc(N(C)C)cc4)o3)C2)CC1	none
C#CCNC(=O)[C@@H]1Cc2cn(Cc3ccncc3)c3cccc(c23)[C@H](CC(C)C)N1	Pf Dd2 inh 10µM
CCOc1ccc(NC(=O)Cn2nc3n(c2=O)CCCCC3)cc1	none
